This test has as its target T1, CRBN, Q96SW2.
T1 chain: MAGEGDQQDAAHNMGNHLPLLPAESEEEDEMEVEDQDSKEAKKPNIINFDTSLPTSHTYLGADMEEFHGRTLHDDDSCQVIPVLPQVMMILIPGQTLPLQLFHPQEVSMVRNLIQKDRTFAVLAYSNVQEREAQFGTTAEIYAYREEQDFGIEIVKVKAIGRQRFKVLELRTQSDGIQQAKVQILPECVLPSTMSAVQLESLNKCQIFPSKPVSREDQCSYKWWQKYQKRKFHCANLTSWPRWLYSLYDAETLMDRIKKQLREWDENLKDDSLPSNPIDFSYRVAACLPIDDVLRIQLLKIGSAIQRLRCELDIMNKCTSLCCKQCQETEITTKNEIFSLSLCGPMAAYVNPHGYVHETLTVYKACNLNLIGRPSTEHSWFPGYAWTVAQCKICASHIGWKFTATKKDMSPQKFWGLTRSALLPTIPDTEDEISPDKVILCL
Nature of the test: log2 fold change of degron read counts, EGFP-low vs EGFP+ sorted cells (limma voom), compound-induced degradation; higher = more compound-induced degradation of the degron-EGFP fusion; degrons are variants of IKZF1/3 zinc finger 2; compound dose not given here. The following applies: Jurkat, 18 h.

Where [1] appears, read: compound: compound 19 (5-tert-butyl-thalidomide).
The mark [2] stands for this setting: compound: compound 22 (5-morpholino-thalidomide).
Setting [3] is: compound: compound 33 (diphenyl IMiD analogue).

Over roughly 8,300 sequences, “log2 fold change of degron read counts, EGFP-low vs EGFP+ sorted cells (limma voom), compound-induced degradation” has its median near -1.1; the highest 2% begin near 3.2. Shown is part of a subset that was picked to be rich in the highest values.
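Further: pooled lentiviral library of zinc finger degron-EGFP fusions in mCherry-positive Jurkat cells, FACS-sorted after compound exposure, with degron abundance counted by next-generation sequencing.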

Regarding FECDVCGANFTQKGNLLRHIKL [46F_47E_49D_50V_52G_53A_54N_55F_67L_, Q9UKT9], the “log2 fold change of degron read counts” value is -1.89 under setting [1], -2.52 under setting [2], 0.03 under setting [3] and -0.264 (compound: thalidomide).

Take FSCEICGHWFTQKGNLLRHIKL [46F_47S_49E_50I_52G_53H_54W_55F_67L_, Q9UKT9]: the “log2 fold change of degron read counts” value was -2.92 under setting [1], -3.14 under setting [2], -2.71 under setting [3] and -2.77 (compound: thalidomide).

As to FRCNICGAMFTQKGNLLRHIKL [46F_47R_49N_50I_52G_53A_54M_55F_67L_, Q9UKT9], the “log2 fold change of degron read counts” value by setting is: under setting [1], -1.41; under setting [2], -1.24; under setting [3], -0.539; (compound: thalidomide) -0.171.

Consider FKCPICGHGFTQKGNLLRHIKL [46F_47K_49P_50I_52G_53H_54G_55F_67L_, Q9UKT9], for which the “log2 fold change of degron read counts” value is, setting by setting: under setting [1], -2.34; under setting [2], -2.29; under setting [3], -2.14; (compound: thalidomide) -1.69.

Regarding FYCPVCGAKFTQKGNLLRHIKL [46F_47Y_49P_50V_52G_53A_54K_55F_67L_, Q9UKT9], the “log2 fold change of degron read counts” value under setting [1] was 2.58, the “log2 fold change of degron read counts” value under setting [2] was 2.82, the “log2 fold change of degron read counts” value under setting [3] stood at 1.14 and the “log2 fold change of degron read counts” value (compound: thalidomide) was found to be 0.354.

On to FSCEVCGAHFTQKGNLLRHIKL [46F_47S_49E_50V_52G_53A_54H_55F_67L_, Q9UKT9], for which the “log2 fold change of degron read counts” value came out at 2.19 under setting [1], 0.401 under setting [2], 0.505 under setting [3] and 0.0402 (compound: thalidomide).

FGCEICGAMFTQKGNLLRHIKL [46F_47G_49E_50I_52G_53A_54M_55F_67L_, Q9UKT9]: the “log2 fold change of degron read counts” value was found to be 3 under setting [1], 2.34 under setting [2], 1.39 under setting [3] and 0.523 (compound: thalidomide).

FECEICGAMFTQKGNLLRHIKL [46F_47E_49E_50I_52G_53A_54M_55F_67L_, Q9UKT9]: the “log2 fold change of degron read counts” value under setting [1] was -0.963, the “log2 fold change of degron read counts” value under setting [2] was -1.94, the “log2 fold change of degron read counts” value under setting [3] is 0.392 and the “log2 fold change of degron read counts” value (compound: thalidomide) was found to be 1.16.

Consider FFCEICGAMFTQKGNLLRHIKL [46F_47F_49E_50I_52G_53A_54M_55F_67L_, Q9UKT9], for which the “log2 fold change of degron read counts” value runs as follows: under setting [1], 3.34; under setting [2], 3.12; under setting [3], 1.91; (compound: thalidomide) 0.537.

On to FCCEICGAMFTQKGNLLRHIKL [46F_47C_49E_50I_52G_53A_54M_55F_67L_, Q9UKT9], for which the “log2 fold change of degron read counts” value reads like this: under setting [1], 2.28; under setting [2], 1.35; under setting [3], 2.11; (compound: thalidomide) 1.39.

As for FDCEICGAMFTQKGNLLRHIKL [46F_47D_49E_50I_52G_53A_54M_55F_67L_, Q9UKT9], the “log2 fold change of degron read counts” value is, setting by setting: under setting [1], 0.132; under setting [2], -1.04; under setting [3], -0.408; (compound: thalidomide) 0.217.

On to FNCEICGAMFTQKGNLLRHIKL [46F_47N_49E_50I_52G_53A_54M_55F_67L_, Q9UKT9], for which the “log2 fold change of degron read counts” value under setting [1] came to 1.65, the “log2 fold change of degron read counts” value under setting [2] is -0.456, the “log2 fold change of degron read counts” value under setting [3] was -0.467 and the “log2 fold change of degron read counts” value (compound: thalidomide) was -0.552.

In the case of FQCEICGAMFTQKGNLLRHIKL [46F_47Q_49E_50I_52G_53A_54M_55F_67L_, Q9UKT9], the “log2 fold change of degron read counts” value was -0.0508 under setting [1], 2.24 under setting [2], 2.45 under setting [3] and 3.57 (compound: thalidomide).

For FLCEICGAMFTQKGNLLRHIKL [46F_47L_49E_50I_52G_53A_54M_55F_67L_, Q9UKT9], the “log2 fold change of degron read counts” value is -0.288 under setting [1], -1.63 under setting [2], 0.563 under setting [3] and 0.887 (compound: thalidomide).

As for FACEICGAMFTQKGNLLRHIKL [46F_47A_49E_50I_52G_53A_54M_55F_67L_, Q9UKT9], the “log2 fold change of degron read counts” value is, setting by setting: under setting [1], 3.3; under setting [2], 1.74; under setting [3], 0.378; (compound: thalidomide) -0.0211.

Take FHCEICGAMFTQKGNLLRHIKL [46F_47H_49E_50I_52G_53A_54M_55F_67L_, Q9UKT9]: the “log2 fold change of degron read counts” value under setting [1] was found to be 2.38, the “log2 fold change of degron read counts” value under setting [2] was 1.87, the “log2 fold change of degron read counts” value under setting [3] worked out at 1.06 and the “log2 fold change of degron read counts” value (compound: thalidomide) is -0.251.

In the case of FMCEICGAMFTQKGNLLRHIKL [46F_47M_49E_50I_52G_53A_54M_55F_67L_, Q9UKT9], the “log2 fold change of degron read counts” value under setting [1] is -0.964, the “log2 fold change of degron read counts” value under setting [2] is -0.957, the “log2 fold change of degron read counts” value under setting [3] came out at 1.9 and the “log2 fold change of degron read counts” value (compound: thalidomide) is 0.514.

With FWCEICGAMFTQKGNLLRHIKL [46F_47W_49E_50I_52G_53A_54M_55F_67L_, Q9UKT9], the “log2 fold change of degron read counts” value by setting is: under setting [1], 3.33; under setting [2], 3.63; under setting [3], 2.34; (compound: thalidomide) 0.517.

Values taken from the supplement of paper PMC12645437, “Orthogonal IMiD-Degron Pairs Induce Selective Protein Degradation in Cells” (ACS Chemical Biology, 2025).
